High-throughput results as filed in PubChem.
A selection: hits, their analogues and other compounds. The true share with any hit is near 11%.
HPGD inh = blocks human HPGD enzyme activity | P15428 | purified HPGD, NADH fluorescence kinetic, PGE2 substrate | Potency, µM, usual class: inhibitors | hit rate 4.3% among 150,000 | AID 894
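20 nM HPGD preincubated 15 min at room temperature with compound in 50 mM Tris-HCl pH 8, 0.01% Tween 20. Started with 1 mM NAD+ and 30 uM prostaglandin E2; NADH fluorescence (360/450 nm) read 5 times over 30-s intervals, last minus first.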
PNC assembly inh = perinucleolar compartment assembly inhibition; PC3M PTB-GFP, PNC prevalence imaging, 16 h; stronger effect = lower value; activity change (PNC), negative = inhibition, % at 10 µM; hit rate 3.1% among 140,000; AID 2417;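 active means readout at or below -70, meaning at least 70% loss of cells showing the perinucleolar compartment, a nuclear body marking cancer cells; inconclusive means readout between -30 and a set limit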
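Compounds are pinned in duplicate onto adhered PC3M cells stably expressing GFP-tagged PTB and incubated 16 h at 37 C. Cells are then fixed, nuclei stained with Hoechst, and PNC-positive cells counted.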
ALDH1A1 block = blocks purified human ALDH1A1 activity | P00352 | Purified ALDH1A1, NADH fluorescence, propionaldehyde substrate | Potency, µM (top dose mostly 75.3 µM), hits mostly inhibitors | hit rate 7.3% among 220,000
Target sequence (P00352 whole entry, looked up): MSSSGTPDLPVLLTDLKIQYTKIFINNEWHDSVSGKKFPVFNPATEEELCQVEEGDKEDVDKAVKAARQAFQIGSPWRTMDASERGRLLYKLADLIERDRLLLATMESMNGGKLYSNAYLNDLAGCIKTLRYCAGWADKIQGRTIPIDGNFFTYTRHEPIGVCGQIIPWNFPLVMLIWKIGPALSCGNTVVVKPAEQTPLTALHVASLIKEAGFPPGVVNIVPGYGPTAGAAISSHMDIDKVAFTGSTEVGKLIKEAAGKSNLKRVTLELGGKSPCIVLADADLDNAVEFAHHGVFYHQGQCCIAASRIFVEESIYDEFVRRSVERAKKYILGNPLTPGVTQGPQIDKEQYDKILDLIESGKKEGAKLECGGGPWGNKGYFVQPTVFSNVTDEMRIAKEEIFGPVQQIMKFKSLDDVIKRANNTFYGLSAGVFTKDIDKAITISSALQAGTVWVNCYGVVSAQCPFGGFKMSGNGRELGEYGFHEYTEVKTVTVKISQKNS
Each line names hits and unclear results; the compound was inactive in the other large screens; ! = a repeat was not active. Unless noted, the call rests on the fitted dose curve; in most records, active means well fitted inhibition curve with a large enough effect (not every such curve was filed as active); inconclusive means small, poorly fitted or top-dose-only effect, or another doubt; inactive means no such curve, though single readings can be large or run the other way.

CN(C)CCCN(C(=O)CCc1ccccc1)c1nc2c(F)cccc2s1	PNC assembly inh inconclusive
Cc1ccc(S(=O)(=O)NC(=O)Nc2ccc(F)cc2)cc1	PNC assembly inh inconclusive
O=C(O)CCN1C(=O)/C(=C\c2ccncc2)SC1=S	none (no result: HPGD inh, PNC assembly inh)
CCOC(=O)N1CCN(c2ncnc3c2oc2nc(C(C)C)c4c(c23)CCC4)CC1	HPGD inh inconclusive, ALDH1A1 block 1µM
COc1cc(/C=C(\NC(=O)c2ccccc2)C(=O)NCCO)c([N+](=O)[O-])cc1OC	PNC assembly inh -93.1
Cc1ccc(Cl)cc1NC(=O)CSC(N)=O	PNC assembly inh inconclusive, ALDH1A1 block 1.6µM
COC(=O)c1c(NC(=O)CN2CCC3(O)CCCCC3C2c2ccc(OC)cc2OC)sc(C)c1C (centres undefined)	HPGD inh 20µM, ALDH1A1 block 2.51µM
Cn1cnc2cc(NC(=O)c3ccco3)ccc21	PNC assembly inh inconclusive
CS(=O)(=O)N1CCC(C(=O)Nc2cccc([N+](=O)[O-])c2)CC1	none (no result: HPGD inh, PNC assembly inh)
O=C1CC2c3ccccc3C1C1C(=O)N(CCc3ccccc3)C(=O)C21 (centres undefined)	none (no result: HPGD inh, PNC assembly inh)
O=C(CSc1ncn[nH]1)Nc1ccccc1-c1ccccc1	ALDH1A1 block inconclusive
CCOc1ccc(CCNC(=O)C(C)n2nc(C)n3c(cc4occc43)c2=O)cc1OCC (centres undefined)	none
COc1ccc(OCC(=O)NNC(=O)C(=O)Nc2ccc(C)cc2)cc1	none
COC(=O)c1cccc(C#CC(NP(=O)(c2ccccc2)c2ccccc2)c2ccccc2)c1 (centres undefined)	ALDH1A1 block 13µM (no result: PNC assembly inh)
CN(C)c1ccc(/C=C2/C(=O)Nc3ccccc32)cc1	ALDH1A1 block inconclusive (no result: PNC assembly inh)
O=C(NNC(=O)c1cc(OCC(F)(F)F)ccc1OCC(F)(F)F)c1cccc(C(F)(F)F)c1	PNC assembly inh -84
CCOC(=O)CNC(=O)CSc1nc(-c2cccc(C)c2)ns1	ALDH1A1 block 20µM (no result: HPGD inh, PNC assembly inh)
C/C(=C\C(=O)C(F)(F)F)Nc1ccc(C)cc1	PNC assembly inh inconclusive
COc1nc(-c2ccccc2)ccc1-c1noc(-c2ccccc2F)n1	HPGD inh inconclusive, ALDH1A1 block inconclusive
CCCc1[nH]nc2c1C(c1ccc(OCCN3CCOCC3)c(OC)c1)C(C#N)=C(N)O2 (centres undefined)	none
Nc1nc(SC/C=C\c2ccccc2)c2[nH]cnc2n1	none (no result: PNC assembly inh)
Cc1cc(=O)[nH]c(SCC(=O)NCC2CCCCC2)c1C#N	none (no result: HPGD inh, PNC assembly inh)
CCC1(C)Cc2c(c(=O)n(-c3ccccc3)c3ncnc(N)c23)CO1 (centres undefined)	HPGD inh inconclusive, ALDH1A1 block inconclusive
COc1ccc(-c2nc(-c3cccc([N+](=O)[O-])c3O)cc(=O)o2)cc1OC	none
CCOC(=O)CSc1nnc(CSc2nc3sc4c(c3c(=O)[nH]2)CCC4)n1-c1ccccc1	HPGD inh 8.9µM
c1ccc2c(c1)CCN2CCN1CCc2ccccc21	ALDH1A1 block 40µM
O=C(Nc1ccc(-c2cn3ccsc3n2)cc1)C1CC1	PNC assembly inh inconclusive
CC(=O)Nc1ccc(NC(=O)COC(=O)c2c(C)nn(-c3ccccc3)c2C)cc1	PNC assembly inh -82.9, ALDH1A1 block 22.4µM
Cc1nc(Nc2ccccc2)sc1-c1ccccc1	ALDH1A1 block 22.4µM (no result: HPGD inh)
CCCC/C(O)=C1\C(=O)CC(C)(C)CC1=NCCCCCC(=O)O	none (no result: HPGD inh, PNC assembly inh)
Cc1ccc[n+](-c2nc([O-])sc2C=O)c1	none (no result: HPGD inh, PNC assembly inh)
CCOC(=O)CC1COCCN1Cc1cn(C)nc1-c1ccccc1F (centres undefined)	ALDH1A1 block 10µM (no result: HPGD inh, PNC assembly inh)
Fc1cccc(-n2ncc(-c3nnnn3-c3ccccc3)c2C(F)(F)F)c1	PNC assembly inh -84.4
O=C(Nc1ccccn1)[C@@H]1CCC(=O)N1C(=O)OCc1ccccc1	none
O=C(CN1CCc2ccccc2C1)NCC(=O)Nc1ccc(F)cc1	none (no result: HPGD inh, PNC assembly inh)
O=C(CN(Cc1ccc(F)cc1)C(=O)Cn1nnc2ccccc21)NCC1CCCO1 (centres undefined)	none
COc1cccc(/C=C2\N=C3CCCCCN3C2=O)c1	ALDH1A1 block inconclusive
OCCSc1nnc(Nc2ccccc2)s1	ALDH1A1 block inconclusive
O=C(Nc1cc(-c2ccccc2)[nH]n1)c1ccc(Cl)cc1	none (no result: HPGD inh, PNC assembly inh)
COc1ccc(OCc2nn3c(-c4cccc(OC)c4)nnc3s2)cc1	HPGD inh inconclusive
COc1ccc(N2CCN(C(=O)CC34CC5CC(CC(C5)C3)C4)CC2)c([N+](=O)[O-])c1	HPGD inh inconclusive, ALDH1A1 block inconclusive
Cc1csc(/N=C/c2ccc([N+](=O)[O-])cc2)n1	ALDH1A1 block 11.2µM
CC(C(=O)NCCc1ccc(F)cc1)N1CCN(Cc2ccccc2)CC1 (centres undefined)	none (no result: HPGD inh, PNC assembly inh)
Fc1ccc(CNCc2ccccc2C(F)(F)F)cc1	PNC assembly inh -114
C[C@H](O)CC1=C[C@H](O)[C@@H](C)OC1=O	none (no result: HPGD inh, PNC assembly inh)
COCCNS(=O)(=O)c1ccc(-c2ccc(S(=O)(=O)NCCOC)cc2)cc1	HPGD inh 11.2µM, ALDH1A1 block inconclusive
C[C@@H](C(=O)O)c1ccc(C(=O)c2cccs2)cc1	none (no result: PNC assembly inh)
CC(=O)c1cccc(CN2CCN(CC(C)C)C(CCO)C2)c1 (centres undefined)	none (no result: HPGD inh, PNC assembly inh)
O=[N+]([O-])/C=C/c1cn(Cc2ccc(F)cc2)c2ccccc12	ALDH1A1 block inconclusive
Cc1c2ccccc2c(CSC(=N)N)c2ccccc12	HPGD inh inconclusive, ALDH1A1 block 14µM! (no result: PNC assembly inh)
COc1ccccc1N1CCN(CC(O)COc2ccc3c(c2)CCC3)CC1 (centres undefined)	PNC assembly inh inconclusive
Cc1cc(NC(=S)N(Cc2ccc(Cl)cc2)Cc2ccc(C(=O)O)cc2)ccc1Cl	none (no result: HPGD inh, PNC assembly inh)
COc1ccc(N2C(=O)C3CC(C)=C(C)CC3C2=O)c(OC)c1 (centres undefined)	none
COC(=O)c1ccc(OC(=O)c2ccccn2)cc1	none
O=C(NC(=S)NNC(=O)c1cnccn1)c1ccc(F)cc1	ALDH1A1 block 28.2µM (no result: HPGD inh, PNC assembly inh)
COc1ccc(Oc2nc(SC)nc3ccccc23)cc1	ALDH1A1 block inconclusive
COC(=O)C(C(=O)OC)C(C[N+](=O)[O-])c1ccc(O)c(OC)c1 (centres undefined)	none
O=C(COC(=O)CNC(=O)c1ccccc1)Nc1ccc(S(=O)(=O)N2CCOCC2)cc1	none (no result: HPGD inh, PNC assembly inh)
S=c1sc(SCCOc2ccccc2)nn1-c1ccccc1	none
Cc1ccc2c(c1)N(CCC(=O)NCc1cccs1)C(=O)C(C)O2 (centres undefined)	ALDH1A1 block inconclusive
CC(C)(C)OC(=O)NNC(=O)Nc1ccccc1C(F)(F)F	none (no result: HPGD inh, PNC assembly inh)
CN(C)c1ccc(C(=O)OCC(=O)N2CCCCCC2)cc1	none (no result: HPGD inh, PNC assembly inh)
O=C(Nc1ccc(Cl)cc1)[C@@H]1[C@@H]2C(=O)N(c3ccc(Cl)cc3)C(=O)[C@@H]2[C@H]2C=CC=NN21	PNC assembly inh inconclusive, ALDH1A1 block inconclusive
